# Screening results as filed in PubChem BioAssay.
# A selection: hits, their analogues and other compounds. The true share with any hit is near 3.5%.
# mHTT-CaM PPI inh: mHTT-calmodulin interaction abrogation | P42858 | 190,000 compounds, 3.6% hits | inhibition, % at 15 µM | AlphaScreen His-mHTT/GST-CaM binding, luminescence
# Target sequence (P42858 whole entry, looked up, change not shown): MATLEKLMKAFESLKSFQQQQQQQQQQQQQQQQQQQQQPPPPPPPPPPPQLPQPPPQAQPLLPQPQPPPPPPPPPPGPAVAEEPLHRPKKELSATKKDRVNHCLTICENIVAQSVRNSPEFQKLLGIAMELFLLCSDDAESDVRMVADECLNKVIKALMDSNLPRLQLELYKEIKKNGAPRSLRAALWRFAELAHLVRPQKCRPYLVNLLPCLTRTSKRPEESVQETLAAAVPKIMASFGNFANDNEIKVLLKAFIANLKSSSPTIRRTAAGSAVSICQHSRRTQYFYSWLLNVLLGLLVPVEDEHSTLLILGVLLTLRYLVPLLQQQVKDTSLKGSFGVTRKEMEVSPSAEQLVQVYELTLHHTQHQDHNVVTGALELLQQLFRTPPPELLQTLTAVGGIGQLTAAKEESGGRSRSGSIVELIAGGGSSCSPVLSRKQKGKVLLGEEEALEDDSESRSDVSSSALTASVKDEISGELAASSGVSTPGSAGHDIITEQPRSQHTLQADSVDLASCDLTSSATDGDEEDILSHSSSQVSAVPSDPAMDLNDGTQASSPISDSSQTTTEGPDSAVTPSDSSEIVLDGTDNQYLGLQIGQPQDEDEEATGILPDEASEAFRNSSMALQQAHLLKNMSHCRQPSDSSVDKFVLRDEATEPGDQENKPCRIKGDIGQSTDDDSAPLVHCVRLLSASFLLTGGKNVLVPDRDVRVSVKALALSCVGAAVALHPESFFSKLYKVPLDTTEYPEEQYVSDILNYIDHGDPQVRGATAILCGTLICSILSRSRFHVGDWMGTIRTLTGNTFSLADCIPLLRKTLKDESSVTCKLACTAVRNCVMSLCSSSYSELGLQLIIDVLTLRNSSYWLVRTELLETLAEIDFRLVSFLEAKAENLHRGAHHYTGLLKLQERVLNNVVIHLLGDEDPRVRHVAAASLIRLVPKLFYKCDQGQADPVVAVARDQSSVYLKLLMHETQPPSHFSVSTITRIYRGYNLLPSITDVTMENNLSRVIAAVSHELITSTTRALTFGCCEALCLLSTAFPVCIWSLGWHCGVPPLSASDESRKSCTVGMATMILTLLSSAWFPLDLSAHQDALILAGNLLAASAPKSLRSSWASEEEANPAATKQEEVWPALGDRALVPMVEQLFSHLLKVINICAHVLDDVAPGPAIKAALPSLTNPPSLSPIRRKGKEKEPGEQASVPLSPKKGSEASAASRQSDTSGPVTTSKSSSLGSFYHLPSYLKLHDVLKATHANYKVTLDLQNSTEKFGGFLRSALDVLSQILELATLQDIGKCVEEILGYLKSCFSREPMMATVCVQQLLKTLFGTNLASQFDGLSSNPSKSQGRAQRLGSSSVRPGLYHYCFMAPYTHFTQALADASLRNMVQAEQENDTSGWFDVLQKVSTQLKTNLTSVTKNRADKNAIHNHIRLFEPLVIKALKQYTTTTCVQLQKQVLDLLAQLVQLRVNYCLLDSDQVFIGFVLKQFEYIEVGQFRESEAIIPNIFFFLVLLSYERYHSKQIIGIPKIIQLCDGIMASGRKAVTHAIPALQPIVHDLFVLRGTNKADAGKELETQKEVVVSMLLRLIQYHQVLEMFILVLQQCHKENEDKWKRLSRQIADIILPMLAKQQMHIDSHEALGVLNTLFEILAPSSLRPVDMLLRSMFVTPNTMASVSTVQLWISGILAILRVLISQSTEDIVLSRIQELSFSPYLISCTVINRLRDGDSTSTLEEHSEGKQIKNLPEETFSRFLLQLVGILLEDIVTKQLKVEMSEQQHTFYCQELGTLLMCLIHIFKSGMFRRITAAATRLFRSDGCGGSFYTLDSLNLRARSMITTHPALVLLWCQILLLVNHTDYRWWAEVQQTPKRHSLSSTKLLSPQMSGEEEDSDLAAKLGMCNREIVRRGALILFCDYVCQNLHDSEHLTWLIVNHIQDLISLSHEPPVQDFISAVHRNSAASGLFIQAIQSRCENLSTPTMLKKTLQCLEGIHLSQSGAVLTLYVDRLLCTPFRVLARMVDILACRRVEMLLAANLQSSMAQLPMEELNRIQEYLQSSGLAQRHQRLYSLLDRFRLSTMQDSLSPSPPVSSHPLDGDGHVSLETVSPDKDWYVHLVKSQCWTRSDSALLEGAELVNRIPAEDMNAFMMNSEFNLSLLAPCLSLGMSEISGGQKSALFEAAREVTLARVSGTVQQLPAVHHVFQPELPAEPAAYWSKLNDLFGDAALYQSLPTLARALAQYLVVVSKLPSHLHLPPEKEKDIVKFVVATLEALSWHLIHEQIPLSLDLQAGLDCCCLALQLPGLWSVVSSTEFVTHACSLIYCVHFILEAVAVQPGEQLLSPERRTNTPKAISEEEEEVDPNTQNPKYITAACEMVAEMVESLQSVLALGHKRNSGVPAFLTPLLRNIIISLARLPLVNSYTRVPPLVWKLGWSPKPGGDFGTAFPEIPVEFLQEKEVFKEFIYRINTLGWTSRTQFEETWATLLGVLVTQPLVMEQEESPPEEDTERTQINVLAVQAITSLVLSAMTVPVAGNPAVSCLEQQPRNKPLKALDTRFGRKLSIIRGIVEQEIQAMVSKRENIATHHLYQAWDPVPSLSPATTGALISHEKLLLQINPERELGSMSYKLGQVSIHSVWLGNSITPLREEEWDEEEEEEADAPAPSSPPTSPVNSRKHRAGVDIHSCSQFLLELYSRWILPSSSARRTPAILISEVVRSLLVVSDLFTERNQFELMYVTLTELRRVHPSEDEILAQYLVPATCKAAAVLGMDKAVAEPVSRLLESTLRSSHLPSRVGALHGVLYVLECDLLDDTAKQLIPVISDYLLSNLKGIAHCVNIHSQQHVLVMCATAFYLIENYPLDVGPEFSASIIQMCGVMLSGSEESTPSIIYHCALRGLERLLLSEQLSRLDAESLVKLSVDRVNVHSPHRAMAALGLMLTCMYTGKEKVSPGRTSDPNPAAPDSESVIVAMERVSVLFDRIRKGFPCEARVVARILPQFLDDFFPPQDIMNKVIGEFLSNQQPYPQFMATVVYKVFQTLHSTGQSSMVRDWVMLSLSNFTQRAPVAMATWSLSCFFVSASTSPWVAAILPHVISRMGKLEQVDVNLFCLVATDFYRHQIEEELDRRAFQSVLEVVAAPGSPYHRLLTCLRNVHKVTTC
# Pf apPOL block: Pf-apPOL DNA polymerase inhibition | Recombinant Pf-apPOL, molecular beacon fluorescence, 1.5 h | inhibition, % at 10 µM | 210,000 compounds, 0.25% hits
# Numbers stand for hits; . = inactive; / = not tested or not shown. Rule as the data show it: active = inhibition above about 50%; inactive = the rest.
SMILES,mHTT-CaM PPI inh,Pf apPOL block
CNc1nc(C)c([N+](=O)[O-])c(Nc2ccc(OC)cc2)n1,.,.
O=C(CN1CCC2(CC1)N=C(c1ccccc1)C(=O)N2)Nc1cccc(C(F)(F)F)c1,96.0,.
CN(Cc1ccccc1)Cc1nc(C=Cc2cc(C(F)(F)F)cc(C(F)(F)F)c2)no1,/,.
Clc1ccc(C2CC(c3cccc(Br)c3)Nc3ncnn32)cc1 (configuration not stated),53,.
COc1cccc(-c2noc(C3CCCN3C(=O)NCc3ccc(F)cc3)n2)c1 (configuration not stated),75.6,.
Cc1ccccc1Cn1c(CN2CCC(C(=O)NCc3ccco3)CC2)cc2ccccc21,86,.
CCOc1cccc(C(=O)Nc2cccc(-c3nc4cc(C)ccc4o3)c2C)c1,.,.
COc1cccc(-c2ccc3nc(C(=O)NCc4ccncc4)cn3c2)c1,52,.
Nc1ccc2[nH]c(=O)nc(-c3ccccc3)c2c1,.,.
COc1ccc(NS(C)(=O)=O)cc1,.,.
Cc1ccc(CNC(=O)C2CCN(c3nn4c(=O)c5c(nc4s3)CCCC5)CC2)cc1,89,.
COc1cccc(C2Sc3ccccc3NC3=C2C(=O)c2ccccc23)c1OC (configuration not stated),58,.
O=C(c1ccc(N2CCc3ccccc32)c([N+](=O)[O-])c1)N1CCC2(CC1)OCCO2,77,.
CCCc1ccc(Oc2cn[nH]c2-c2ccc(O)cc2O)cc1,82,.
Cc1ccc(S(=O)(=O)N2CCC(CCNC(=O)Nc3ccccc3)CC2)cc1,53,.
O=C(/C=C/c1ccc(Cl)cc1)Nc1cc2cc(Br)ccc2oc1=O,.,.
O=C(NCCc1c[nH]c2ccc(OCc3ccccc3)cc12)c1ccc(Cl)cc1,73,.
CCC(=O)N(C)CC(=O)N1N=C(c2ccc(C)c(C)c2)CC1c1ccc(F)cc1 (configuration not stated),72,.
CCc1ccc(NC(=O)N2CC(CC)Oc3ccccc32)cc1 (configuration not stated),.,.
O=C(NCc1ccccc1)c1cccc(N2CCNC(c3ccccc3)C2)n1 (configuration not stated),.,.
CC1=NN(c2ccccc2)C(=O)/C1=C/c1ccc(-c2cccc([N+](=O)[O-])c2)o1,.,.
COc1ccccc1NC(=O)C1=C(C)Nc2nc3ccccc3n2C1c1ccc(Cl)cc1 (configuration not stated),51.0,.
ON=C(c1ccccc1)c1ccccn1,/,.
Cc1nc2c(C(=O)NCc3ccccc3)cnn2c(C)c1Cc1ccc(Cl)cc1,.,.
COc1ccc(C2=N/C(=C\c3ccc(F)cc3)C(=O)O2)cc1[N+](=O)[O-],.,.
SMILES,mHTT-CaM PPI inh,Pf apPOL block
Cc1cccc(CNC(=O)c2nn(C)c3c2CN(C(=O)c2ccco2)CC3)c1,71.7,.
COc1ccccc1N1CCN2c3ccccc3CC(C(=O)NC3CC3)C2C1 (configuration not stated),.,.
O=C(NCc1cccc(F)c1)C1CCN(c2nn3c(=O)c4c(nc3s2)CCCC4)CC1,.,.
CCc1c(C)c(C#N)c2nc3ccccc3n2c1NCCCN1CCOCC1,.,83.3
CCc1ccc(CN2CCC(C(=O)NCc3ccco3)CC2)cc1,.,.
CC(C)(C)c1ccc(/C=C2\C(=O)Nc3ccc(Br)cc32)cc1,90.0,.
O=C1OCCN1C(=O)[C@H]1[C@H](c2ccc([N+](=O)[O-])cc2)C(c2ccccc2)=NN1c1ccccc1,.,.
O=C(Nc1cnccn1)c1c(O)c2cccc3c2n(c1=O)CC3,.,.
Cc1cc2c(N3CCC(C(=O)Nc4ccc(C(F)(F)F)cc4)CC3)nccc2s1,.,.
CC(C(=O)c1ccc(Cl)cc1Cl)n1c[n+](N)cn1 (configuration not stated),.,.
Clc1ccc(-c2cn3c(n2)CCC3)cc1Cl,.,.
O=C(O)c1cc(Cl)ccc1-c1ccc(/C=C/c2cc(C(F)(F)F)[nH]c(=O)n2)o1,.,.
CC(C)c1ccc(CN2CCCN(C)CC2)cc1,.,.
COCCN(Cc1ccsc1)C(=O)c1ccccc1F,.,.
O=C1/C(=C/c2cc([N+](=O)[O-])ccc2Cl)Sc2ccccc21,.,.
COc1cc(/C=C(\C#N)c2nn(-c3ccccc3)c(N)c2C#N)cc(OC)c1OC,.,.
COc1ccccc1N1CCN(C(=O)CC(c2ccccc2)c2ccccc2)CC1,76,.
Clc1ccccc1-c1nc(-c2ccc(-n3cccn3)nc2)no1,.,.
CCOc1ccc(C(O)c2nccn2C)cc1 (configuration not stated),.,.
COc1ccc(-c2cc3nc4c(c(=O)n3[nH]2)CN(C(=O)Cc2cccc(C)c2)CC4)cc1,.,.
Cn1cc(-c2nc(C(=O)NCc3ccccc3C(F)(F)F)cs2)c2cccnc21,.,.
Cc1cccc(NC(=O)CN2C(=O)C(c3ccc(F)cc3)=NC23CCCCCC3)c1,.,.
CCOc1ccc(NC(=O)c2cnccn2)cc1,.,.
CCCC1CCc2c(sc(NC(=O)c3cccnc3)c2C(N)=O)C1 (configuration not stated),.,.
CCOc1cc(/C=C(\C#N)c2nn(-c3ccccc3)c(N)c2C#N)cc(Br)c1OC,56,.
SMILES,mHTT-CaM PPI inh,Pf apPOL block
Nc1c(C(=O)C23CC4CC(CC(C4)C2)C3)sc2sc3c(O)cc(=O)[nH]c3c12,52,/
CCN(CC)c1ccc(NC(=O)c2ccc(OC)cc2OC)cc1,67,.
O=C1NC(=Nc2ccccc2Cl)S/C1=C/c1cccc(C(=O)O)c1,.,.
Cc1ccccc1NC(=O)C1CCCN(c2cnn(Cc3ccccc3)c(=O)c2)C1 (configuration not stated),.,.
COc1cccc(CNC(=O)C2(C)CCCN(C(=O)c3ccccc3)C2)c1 (configuration not stated),.,.
Nc1ccc(-c2ccc(N)cc2S(=O)(=O)O)c(S(=O)(=O)O)c1,.,.
O=C(Cc1cccs1)N1CCC(COc2ccc(C(=O)N3CCCC3)cc2)CC1,.,.
O=C(Nc1ccccc1Cl)c1cccc(NC(=O)c2ccccc2Cl)c1,.,.
CCc1ccc(/C=C2\C(=O)Nc3ccc(Br)cc32)cc1,74.0,.
CC(=O)Nc1cnc(N2CCCCCC2)nc1,.,.
COc1ccc(N2CCN(CC(=O)NCc3ccncc3)C2=O)cc1,.,.
CC(C)C1C(=O)N(Cc2cn(CCC3OCCO3)nn2)CCS(=O)(=O)N1Cc1ccc(-c2ccc(Cl)c(Cl)c2)cc1 (configuration not stated),98.0,.
Cc1ccc(OCC(O)CNC(C)C)cc1 (configuration not stated),.,.
COc1ccccc1C(NC(C)=O)c1cc(Cl)c2cccnc2c1O (configuration not stated),71.0,.
Cn1ncc(N2CCCC(C(=O)NCc3ccncc3)C2)cc1=O (configuration not stated),.,.
CCCCNC(=O)c1c(Cl)nc(Cl)c(Cl)c1C,.,.
CCn1nccc1C(=O)N1CCC(CCOCc2cccc(F)c2)CC1,.,.
COc1ccc(C2=COC3(CCCN(C(=O)c4ccc(F)cc4)C3)C2)cc1 (configuration not stated),.,.
COC(=O)c1ccc(C(=O)Nc2nnc(-c3ccn(C(C)C)n3)o2)cc1,64.6,.
Cc1c(C(=O)Nc2c3c(nn2C(C)(C)C)CSC3)cccc1[N+](=O)[O-],92,.
O=C(Cc1ccc(Cl)cc1)Nc1cnc(-c2ccccc2)nc1,.,.
